Data on 30 compounds can be found in ChEMBL document CHEMBL4513146, “CO-ADD screening of Karazin Kharkiv National University (Ukraine) compounds”.

Each structure is given as a SMILES string. Potency and affinity values are given separately.

The subject of one assay is Klebsiella pneumoniae. Conditions: Concentration 32 ug.mL-1;; ASSAY_TEST Inhibition of Bacterial Growth; detection method Absorption (OD600); MEDIA CAMHB; plate type 384well; NBS; CORNING #3640; time 18 hr.
The next assay deals with Candida albicans. The note with it: Concentration 32 ug.mL-1; ASSAY_TEST Inhibition of Fungal Growth; detection method Absorption (OD530).
For another assay, the system named is Cryptococcus neoformans. The note with it: Concentration 32 ug.mL-1; ASSAY_TEST Inhibition of Fungal Growth; detection method Resazurin; Absorption (OD600-OD570); plate type 384well; NBS; CORNING #3640. For orientation: The colour change of resazurin is a common sign of viable cells or microbes.

Usually Inhibition stands for the relative decrease from the control value, in per cent. `Cc1ccc(-c2cc3c4nnc(SCC(=O)Nc5ccccc5Br)n4ccn3n2)cc1`: the Inhibition in the assay on Klebsiella pneumoniae is listed as 5.31%; in the assay on Candida albicans, 5.08%; with Cryptococcus neoformans, -35.04%.

With `COc1cccc(NC(=O)Cn2nc3ccc(SCc4ccc(Cl)cc4)nn3c2=O)c1`, the Inhibition in the assay on Klebsiella pneumoniae is reported as 6.69%; with Candida albicans, 11.57%; with Cryptococcus neoformans, -15.62%.

Consider `COc1cccc(-c2noc(Cn3nc4ccc(-c5ccc(C)c(C)c5)nn4c3=O)n2)c1OC`, for which the figures for the Inhibition with Klebsiella pneumoniae, in the assay with Candida albicans and in the assay with Cryptococcus neoformans were 9.19%, -0.69% and -10.63%, respectively.

As to `O=C(Cn1nc2c(N3CCOCC3)nccn2c1=O)Nc1cccc(C(F)(F)F)c1`, the Inhibition in the assay with Klebsiella pneumoniae was 0.9%; in the assay with Candida albicans it was 5.11%; in the assay with Cryptococcus neoformans, -4.42%.

In the case of `O=C(Cn1nc2c(=O)n(-c3ccc(Br)cc3)ccn2c1=O)Nc1cc(F)ccc1F`, the Inhibition in the assay on Klebsiella pneumoniae is reported as 9.16%; in the assay with Candida albicans it was 1.05%; in the assay on Cryptococcus neoformans, -5.83%.

Consider `C=Cc1ccc(CN(c2ccc(CC)cc2)S(=O)(=O)c2cccn3c(C)nnc23)cc1`, for which the figures for the Inhibition in the assay on Klebsiella pneumoniae, in the assay with Candida albicans and in the assay on Cryptococcus neoformans were 2.48%, 4.32% and -7.66%, respectively.

As to `COc1ccc(NC(=O)Cn2nc3c4cc(-c5ccc(OC)cc5)nn4ccn3c2=O)cc1`, the figures for the Inhibition with Klebsiella pneumoniae, in the assay on Candida albicans and with Cryptococcus neoformans were 12.45%, 2.73% and -13.09%, respectively.

In the case of `Cc1nnc2c(=O)n(CC(=O)Nc3ccc(Cl)cc3F)c3ccccc3n12`, the Inhibition is reported as 7.95% in the assay with Klebsiella pneumoniae, 0.4% with Candida albicans and -18.26% in the assay with Cryptococcus neoformans.

Consider `Cc1cccc(NC(=O)Cn2c(=O)c3nnc(C(C)C)n3c3ccccc32)c1`, for which the Inhibition in the assay on Klebsiella pneumoniae was 2.46%; with Candida albicans it was 0.3%; in the assay on Cryptococcus neoformans it was -17.48%.

As for `CCOc1ccc(-n2ccn3c(SCC(=O)Nc4ccc(C)cc4)nnc3c2=O)cc1`, the Inhibition with Klebsiella pneumoniae is listed as 16.35%; in the assay on Candida albicans, 4.07%; in the assay with Cryptococcus neoformans, -19.05%.

Take `O=C(CSc1nnc2c(=O)n(Cc3ccc(F)cc3)ccn12)NC1CCCC1`: the Inhibition is recorded as 8.75% in the assay with Klebsiella pneumoniae, 5.19% in the assay on Candida albicans and -22.84% with Cryptococcus neoformans.

Regarding `COc1cccc(-n2ccn3c(SCc4cccc(C)c4)nnc3c2=O)c1`, the Inhibition is on record as 11.77% in the assay on Klebsiella pneumoniae, 3.62% in the assay on Candida albicans and -12.18% in the assay with Cryptococcus neoformans.

Turning to `Cc1cc(C)c(NC(=O)Cn2nc3c(N4CCCC(C)C4)nccn3c2=O)c(C)c1` (stereo not given), the Inhibition was -3.43% in the assay on Klebsiella pneumoniae, -1.23% with Candida albicans and -2.74% with Cryptococcus neoformans.

Regarding `COc1cc(OC)c(NC(=O)Cn2nc3c(Oc4ccc(C)cc4)nccn3c2=O)cc1Cl`, the Inhibition in the assay on Klebsiella pneumoniae is recorded as 2%; with Candida albicans, 2.42%; with Cryptococcus neoformans, -3.76%.

In the case of `COc1ccc(-c2cc3c4nnc(CCC(=O)N5CCN(c6ccccc6F)CC5)n4ccn3n2)cc1`, the values for the Inhibition in the assay on Klebsiella pneumoniae, in the assay with Candida albicans and in the assay on Cryptococcus neoformans were 15.22%, 2.19% and -8.32%, respectively.

Consider `CC(=O)c1cccc(NC(=O)Cn2nc3c(N4CCN(c5ccccc5C)CC4)nccn3c2=O)c1`, for which the Inhibition in the assay on Klebsiella pneumoniae was 15.26%; in the assay on Candida albicans, 5.86%; in the assay with Cryptococcus neoformans, -6.16%.

For `COc1ccc(NC(=O)Cn2nc3c4c5c(sc4ncn3c2=O)CCCC5)cc1`, the Inhibition in the assay on Klebsiella pneumoniae is 6.74%; in the assay with Candida albicans it was 5.37%; with Cryptococcus neoformans, -17.73%.

For the compound `Cc1ccc(NC(=O)Cn2nc3c(N4CC(C)CC(C)C4)nccn3c2=O)c(F)c1` (stereo not given), the Inhibition with Klebsiella pneumoniae is 10.72%; in the assay on Candida albicans, 3.58%; in the assay on Cryptococcus neoformans, -9.98%.

`O=C(CSc1nnc2c3cc(-c4ccccc4)nn3ccn12)NCc1ccc(Cl)cc1`: the Inhibition with Klebsiella pneumoniae was 14.11%; in the assay on Candida albicans, 6.05%; in the assay with Cryptococcus neoformans, -28.72%.

As for `COc1cc(-c2nnc3c(=O)n(Cc4ccc(Cl)cc4)ccn23)cc(OC)c1OC`, the results for the Inhibition in the assay with Klebsiella pneumoniae, in the assay on Candida albicans and with Cryptococcus neoformans were 11.02%, -0.08% and -21.41%, respectively.

Take `Cc1cc2nn(CC(=O)Nc3ccc(F)cc3F)c(=O)n2c(Nc2ccc(C)c(F)c2)n1`: the Inhibition in the assay on Klebsiella pneumoniae is 8.43%; with Candida albicans it was 24.78%; in the assay with Cryptococcus neoformans it was -2.94%.

For `COc1ccc(CNC(=O)Cn2nc3c4cc(-c5ccc(Cl)cc5)nn4ccn3c2=O)cc1`, the Inhibition in the assay on Klebsiella pneumoniae is reported as 11.83%; in the assay with Candida albicans, 1.19%; in the assay with Cryptococcus neoformans, -27.86%.

Take `COC(=O)c1ccc(NC(=O)Cn2nc3c(N4CCOCC4)nccn3c2=O)cc1`: the Inhibition in the assay on Klebsiella pneumoniae is given as 12.49%; in the assay with Candida albicans, 2.39%; in the assay with Cryptococcus neoformans, -14.01%.

`COc1cc(Cl)c(C)cc1NC(=O)Cn1nc2ccc(SC(C)(C)C)nn2c1=O`: the Inhibition in the assay on Klebsiella pneumoniae is 11.93%; with Candida albicans, 3.05%; in the assay with Cryptococcus neoformans, -11.08%.

In the case of `Cc1ccccc1Nc1cc(C)n2c(=O)n(CCOc3ccc(F)cc3)nc2n1`, the Inhibition with Klebsiella pneumoniae was 9.7%; in the assay with Candida albicans it was -1.22%; in the assay on Cryptococcus neoformans, -5.27%.

In the case of `COc1cccc(CNC(=O)CSc2nnc3c(=O)n(-c4ccc(C)c(C)c4)ccn23)c1OC`, the Inhibition with Klebsiella pneumoniae was 8.73%; in the assay with Candida albicans it was 0.37%; in the assay on Cryptococcus neoformans, -5.22%.

`COc1cc(NC(=O)Cn2nc3ccc(SC(C)(C)C)nn3c2=O)cc(OC)c1OC`: the Inhibition with Klebsiella pneumoniae is 14.77%; in the assay on Candida albicans it was 0.63%; with Cryptococcus neoformans it was -18.78%.

As to `CCOc1ccc(NC(=O)Cn2nc3c(SCc4ccc(Cl)cc4)nccn3c2=O)cc1`, the results for the Inhibition with Klebsiella pneumoniae, in the assay with Candida albicans and with Cryptococcus neoformans were 5.7%, 17.72% and -25.81%, respectively.

Turning to `O=C(Cn1nc2c(Oc3ccccc3)nccn2c1=O)Nc1ccccc1F`, the figures for the Inhibition in the assay with Klebsiella pneumoniae, with Candida albicans and in the assay with Cryptococcus neoformans were -3.78%, -2.47% and -4.07%, respectively.

Take `COc1ccc(OC)c(NC(=O)Cn2nc3c4cc(-c5ccc(Cl)cc5)nn4ccn3c2=O)c1`: the Inhibition in the assay on Klebsiella pneumoniae is on record as 3.06%; in the assay with Candida albicans, -0.3%; in the assay on Cryptococcus neoformans it was -21.9%.
